Data reported in the supplement of paper PMC9446081.
± gives the standard deviation of the averaged measurements.

These compounds were tested against MurC (UniProt C4ZRI6) (assay: relative enzymatic activity vs untreated control (fraction); higher = less inhibition). Settings: 100 µM; incubation time: 2 h at 37 C.
Protocol: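 In vitro enzymatic inhibition assays (ProFoldin kits) for 12 purified essential E. coli enzymes or complexes, each treated with 218 active antibacterial compounds at 100 µM for 2 h at 37°C. Read-outs were fluorescence or absorbance (phosphate detection, dye binding), converted to activity via standard curves and expressed relative to untreated DMSO controls.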

Sequence of MurC (C4ZRI6 whole entry, looked up): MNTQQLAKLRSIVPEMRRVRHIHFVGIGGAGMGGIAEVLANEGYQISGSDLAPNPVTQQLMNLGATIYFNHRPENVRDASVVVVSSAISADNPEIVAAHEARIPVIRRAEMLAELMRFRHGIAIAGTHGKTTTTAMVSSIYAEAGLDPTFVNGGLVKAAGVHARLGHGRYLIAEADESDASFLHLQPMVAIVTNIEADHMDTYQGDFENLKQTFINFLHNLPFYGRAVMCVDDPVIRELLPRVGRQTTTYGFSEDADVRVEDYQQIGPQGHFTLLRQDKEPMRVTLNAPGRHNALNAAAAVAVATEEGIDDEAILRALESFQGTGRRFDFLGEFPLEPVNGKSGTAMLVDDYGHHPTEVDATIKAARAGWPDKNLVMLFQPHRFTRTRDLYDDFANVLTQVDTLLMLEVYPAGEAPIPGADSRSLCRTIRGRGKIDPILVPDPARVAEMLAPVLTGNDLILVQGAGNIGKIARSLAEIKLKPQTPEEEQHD

Row | Structure (SMILES) | relative enzymatic activity
1 | CCn1cc(C(=O)O)c(=O)c2cc(F)c(N3CCNCC3)cc21 | 1 ± 0.082
2 | CCC(C)CCCCC(=O)NC(CCN)C(=O)NC(C(=O)NC(CCN)C(=O)NC1CCNC(=O)C(C(C)O)NC(=O)C(CCN)NC(=O)C(CCN)NC(=O)C(CC(C)C)NC(=O)C(Cc2ccccc2)NC(=O)C(CCN)NC1=O)C(C)O.O=S(=O)(O)O (stereo not given) | 0.986 ± 0.057
3 | NC(=O)[C@@H]1CC[C@@H]2CN1C(=O)N2OS(=O)(=O)O | 1.04 ± 0.022
4 | Nc1nc(C(=CCC(=O)O)C(=O)NC2C(=O)N3C(C(=O)O)=CCSC23)cs1 (stereo not given) | 0.885 ± 0.2
5 | CCn1cc(C(=O)O)c(=O)c2cc(F)c(N3CCNC(C)C3)c(F)c21.Cl (stereo not given) | 0.984 ± 0.05
6 | CCCCCCCCCCCCCCCC[N+](C)(C)C | 0.568 ± 0.56
7 | COC(=O)N/N=C/c1ccc([N+](=O)[O-])o1 | 1.01 ± 0.15
8 | CO/N=C(\C(=O)N[C@@H]1C(=O)N2C(C(=O)O)=C(CSc3nnnn3C)CS[C@H]12)c1csc(N)n1 | 1.05 ± 0.082
9 | CC(C)[C@@H](CC[C@@H](C)[C@H]1CC[C@H]2[C@@H]3[C@H](O)C[C@H]4C[C@@H](NCCCNCCCCNCCCN)CC[C@]4(C)[C@H]3CC[C@]12C)OS(=O)(=O)O | 1.05 ± 0.014
10 | Cl.O=C1CC2(CCCC2)CC(=O)N1CCCCN1CCN(c2ncccn2)CC1 | 1.073 ± 0.0016
11 | CC1(C)SC2C(N3C(=O)C(c4ccccc4)NC3(C)C)C(=O)N2C1C(=O)[O-].[K+] (stereo not given) | 0.925 ± 0.025
12 | O=c1[nH]c(=O)n([C@@H]2C[C@@H](O)[C@@H](CO)O2)cc1F | 1.02 ± 0.035
13 | NCC[C@H](O)C(=O)N[C@@H]1C[C@H](N)[C@@H](O[C@H]2O[C@H](CN)[C@@H](O)[C@H](O)[C@H]2O)[C@H](O)[C@H]1O[C@H]1O[C@H](CO)[C@@H](O)[C@H](N)[C@H]1O | 1.05 ± 0.11
14 | CO/N=C(\C(=O)N[C@@H]1C(=O)N2C(C(=O)O)=C(C[n+]3ccn4ncccc43)CS[C@H]12)c1nsc(N)n1 | 0.964 ± 0.082
15 | NC[C@H]1O[C@H](O[C@H]2[C@H](O)[C@@H](O[C@H]3O[C@H](CO)[C@@H](O)[C@H](N)[C@H]3O)[C@H](N)C[C@@H]2N)[C@H](N)C[C@@H]1O | 0.918 ± 0.078
16 | CC[C@H]1OC(=O)[C@H](C)[C@@H](O[C@H]2C[C@@](C)(OC)[C@@H](O)[C@H](C)O2)[C@H](C)[C@@H](O[C@@H]2O[C@H](C)C[C@H](N(C)C)[C@H]2O)[C@](C)(O)C[C@@H](C)C(=O)[C@H](C)[C@@H](O)[C@]1(C)O | 0.959 ± 0.064
17 | NCCONC(=O)[C@@H]1CC[C@@H]2CN1C(=O)N2OS(=O)(=O)O | 0.944 ± 0.034
18 | C=C1c2cccc(O)c2C(=O)C2=C(O)C3(O)C(=O)C(C(N)=O)=C(O)C(N(C)C)C3C(O)C12.Cl (stereo not given) | 1.079 ± 0.0059
19 | CC(C)(C)CC(C)(C)c1ccc(OCCOCC[N+](C)(C)Cc2ccccc2)cc1.[Cl-] | 0.398 ± 0.28
20 | C=CC1=C(C(=O)O)N2C(=O)[C@@H](NC(=O)/C(=N\O)c3csc(N)n3)[C@H]2SC1 | 1 ± 0.028

Row | Structure (SMILES) | relative enzymatic activity
21 | NC(C(=O)NC1C(=O)N2C(C(=O)O)=C(Cl)CSC12)c1ccccc1 (stereo not given) | 0.944 ± 0.023
22 | COC1(NC(=O)CSCC#N)C(=O)N2C(C(=O)[O-])=C(CSc3nnnn3C)CSC21.[Na+] (stereo not given) | 1.59 ± 0.09
23 | CCn1cc(C(=O)O)c(=O)c2cc(F)c(N3CCN(C(=S)Nc4cc(C(F)(F)F)ccc4Cl)CC3)cc21 | 1.07 ± 0.069
24 | NC(=O)[C@@H]1C(=O)C[C@@H]2C[C@@H]3Cc4cccc(O)c4C(=O)[C@@H]3C(=O)[C@]2(O)C1=O | 1.17 ± 0.092
25 | COC1(NC(=O)C2SC(=C(C(N)=O)C(=O)O)S2)C(=O)N2C(C(=O)O)=C(CSc3nnnn3C)CSC21 (stereo not given) | 0.978 ± 0.098
26 | CON=C(C(=O)NC1C(=O)N2C(C(=O)O)=C(CSC(=O)c3ccco3)CSC12)c1csc(N)n1.Cl (stereo not given) | 0.89 ± 0.22
27 | CC1CCc2c(N3CCC(O)CC3)c(F)cc3c(=O)c(C(=O)O)cn1c23 (stereo not given) | 0.92 ± 0.079
28 | Oc1c(Cl)cc(Cl)c2cccnc12 | 0.928 ± 0.088
29 | CON=C(C(=O)N[C@@H]1C(=O)N2C(C(=O)OCOC(=O)C(C)(C)C)=C(C=Cc3scnc3C)CS[C@H]12)c1csc(N)n1 | 0.769 ± 0.15
30 | O=c1[nH]c(=O)n([C@H]2C[C@H](O)[C@@H](CO)O2)cc1F | 0.993 ± 0.019
31 | Cc1ccc(S(=O)(=O)O)cc1.NC1CCN(c2nc3c(cc2F)c(=O)c(C(=O)O)cn3-c2ccc(F)cc2F)C1.O (stereo not given) | 0.988 ± 0.17
32 | O=C([O-])CCC(=O)OCC(NC(=O)C(Cl)Cl)C(O)c1ccc([N+](=O)[O-])cc1.[Na+] (stereo not given) | 1.01 ± 0.081
33 | Cc1cc(C(C)(C)CC(C)(C)C)ccc1OCCOCC[N+](C)(C)Cc1ccccc1.[Cl-] | 0.647 ± 0.59
34 | Cc1cn([C@H]2C[C@H](N=[N+]=[N-])[C@@H](CO)O2)c(=O)[nH]c1=O | 1.08 ± 0.11
35 | Cn1sccc1=O | 0.969 ± 0.062
36 | CCN1CCN(c2cc3c(cc2F)c(=O)c(C(=O)O)cn3C2CC2)CC1 | 0.8357 ± 0.0041
37 | Cc1cn(C2CC(N=[N+]=[N-])C(CO)O2)c(=O)[nH]c1=O (stereo not given) | 1.01 ± 0.068
38 | C=CC1=C(C(=O)O)N2C(=O)C(NC(=O)C(=NO)c3csc(N)n3)C2SC1 (stereo not given) | 0.997 ± 0.02
39 | CN(C)[C@@H]1C(=O)[C@@H](C(N)=O)C(=O)[C@@]2(O)C(=O)[C@@H]3C(=O)c4c(O)c(NC(=O)CN5CCCC5)cc(F)c4C[C@H]3C[C@@H]12 | 1.01 ± 0.063
40 | COc1cc(Cc2cnc(N)nc2N)cc(OC)c1OC | 1.03 ± 0.086
